{"source": "PubChem BioAssay (NCATS)", "key": {"[1]": {"biological_target": "Glutathione peroxidase 1 (Homo sapiens) (UniProt P07203)", "sequence (P07203 whole entry, looked up)": "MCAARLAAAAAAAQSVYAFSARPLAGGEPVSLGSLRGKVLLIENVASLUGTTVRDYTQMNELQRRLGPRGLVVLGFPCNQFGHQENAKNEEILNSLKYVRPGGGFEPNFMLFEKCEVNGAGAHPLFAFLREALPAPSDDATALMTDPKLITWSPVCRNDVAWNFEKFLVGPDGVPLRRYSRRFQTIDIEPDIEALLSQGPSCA", "experiment": "Primary qHTS Assay for Inhibitors of Recombinant Selenoprotein Glutathione Peroxidase 1 (GPX1) (AID 1845191); further: nearly all actives have a fitted effect of over 65% in size; further: potency means the concentration at half of the fitted maximal effect", "summary_of_the_method": "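NADPH consumption tracked by fluorescence at 340/450 nm between t=0 and t=15 min, room temperature. Final mix: 10 nM GPX1, 100 nM glutathione reductase, 1 mM GSH, 0.5 mM NADPH, 0.5 mM cumene hydroperoxide, 0.01% BSA; 30 min compound–enzyme preincubation.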"}, "[2]": {"biological_target": "Phospholipid hydroperoxide glutathione peroxidase GPX4 (Homo sapiens) (UniProt P36969)", "sequence (P36969 whole entry, looked up)": "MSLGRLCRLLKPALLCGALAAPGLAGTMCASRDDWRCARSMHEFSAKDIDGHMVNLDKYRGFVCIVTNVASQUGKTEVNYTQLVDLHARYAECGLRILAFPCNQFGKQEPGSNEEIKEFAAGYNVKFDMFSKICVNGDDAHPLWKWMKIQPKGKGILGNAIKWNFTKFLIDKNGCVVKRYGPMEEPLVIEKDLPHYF", "experiment": "Primary qHTS Assay for Inhibitors of Recombinant Selenoprotein Glutathione Peroxidase 4 (GPX4) (AID 1845192); further: nearly all actives have a fitted effect of over 65% in size; on activity change, negative = inhibition: series mostly up to about 50 µM", "summary_of_the_method": "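NADPH consumption followed by fluorescence at 340/450 nm, t=0 and after 15 min at room temperature. Reaction started with cumene hydroperoxide (0.5 mM final) after 30 min compound–GPX4 preincubation; final 200 nM GPX4, 100 nM GR, 1 mM GSH, 0.5 mM NADPH.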"}, "[3]": {"biological_target": "Luciferin 4-monooxygenase (Photinus pyralis) (UniProt P08659)", "experiment": "Primary firefly luciferase (FLuc) qHTS assay for identification of artifact compounds. (AID 1845220); further: nearly all actives have a fitted effect of over 60% in size; further: potency means the concentration at half of the fitted maximal effect; on activity change, negative = inhibition: series mostly up to about 54 µM", "summary_of_the_method": "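FLuc 10 nM; luciferin 10 uM; ATP 10 uM; Tris-acetate pH 7.6, Mg-acetate 10 mM; 15 min RT preincubation; 5 min reaction; luminescence.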"}}, "note": "Values without a mark were called inactive. Results filed as inconclusive are left out. A call without a number means that no potency is given here. The source made the active and inactive calls. The call rests on the fitted dose curve; in most records, active means well fitted inhibition curve with a large enough effect; inconclusive means small, poorly fitted or top-dose-only effect; inactive means flat fitted curve, though single readings scatter. *1 amine or outer side, *2 acyl side, *3 side chain or, on linkers, in order; H or OH if unused. Where a SMILES comes first, the peptide text is derived from it. [ ]: non-standard residue; d: D form. The star is where a group is joined. ξ: configuration not given here. X9 = CCC(C)(N*)C(=O)C1CC[C@@H](C(=O)N[C@@H](Cc2ccccc2)C(=O)NCC(=O)O)N1; X8 = O=C([C@@H]1CC(O)CN1[*:1])[*:2]; aIle = CC[C@@H](C)[C@H](N)C(=O)O; Thr(3ξ) = CC(O)[C@H](N)C(=O)O; ξIva = CCC(C)(N)C(=O)O; Aib = CC(C)(N)C(=O)O", "data": [{"smiles": "CC1=C2C(=O)C=C(CO)C2C2OC(=O)C(CS(=O)(=O)O)C2C(OC(=O)Cc2ccc(O)cc2)C1", "note": "(stereo not drawn)", "values": [{"measurement": "Potency", "setting": "[1]", "value": "inactive"}, {"measurement": "Potency", "setting": "[2]", "value": "inactive"}, {"measurement": "Potency", "setting": "[3]", "value": "inactive"}]}, {"smiles": "CC(C)(O)[C@@H]1CC[C@]2(CO)[C@@H](O)CC[C@](C)(O)[C@H]2[C@@H]1O[C@@H]1O[C@H](CO)[C@@H](O)[C@H](O)[C@H]1O", "values": [{"measurement": "Potency", "setting": "[1]", "value": "inactive"}, {"measurement": "Potency", "setting": "[2]", "value": "inactive"}, {"measurement": "Potency", "setting": "[3]", "value": "inactive"}]}, {"smiles": "CC(O)/C=C/C1(O)C(C)C(O)C(O[C@@H]2O[C@H](CO)[C@@H](O)[C@H](O)[C@H]2O)CC1(C)C", "note": "(stereo partly drawn)", "values": [{"measurement": "Potency", "setting": "[1]", "value": "inactive"}, {"measurement": "Potency", "setting": "[2]", "value": "inactive"}, {"measurement": "Potency", "setting": "[3]", "value": "inactive"}]}, {"smiles": "C=C(C(=O)O)[C@@H]1CC[C@H](C)[C@@H]2CC(=O)C(C)=C2C1", "values": [{"measurement": "Potency", "setting": "[1]", "value": "inactive"}, {"measurement": "Potency", "setting": "[2]", "value": "inactive"}, {"measurement": "Potency", "setting": "[3]", "value": "inactive"}]}, {"smiles": "CCCC/C=C\\CCCCCc1cc(=O)c2ccccc2n1C", "values": [{"measurement": "Potency", "setting": "[1]", "value": "inactive"}, {"measurement": "Potency", "setting": "[2]", "value": "inactive"}, {"measurement": "Potency", "setting": "[3]", "value": "inactive"}]}, {"smiles": "CC(C)CC(=O)O[C@@H]1O[C@H](CO)[C@@H](O[C@H]2O[C@H](C)[C@@H](N[C@H]3C=C(CO)[C@@H](O[C@H]4O[C@H](CO)[C@@H](O[C@H]5O[C@H](CO)[C@@H](O[C@H]6O[C@H](CO)[C@@H](O)[C@H](O)[C@H]6O)[C@H](O)[C@H]5O)[C@H](O)[C@H]4O)[C@H](O)[C@H]3O)[C@H](O)[C@H]2O)[C@H](O)[C@H]1O", "values": [{"measurement": "Potency", "setting": "[1]", "value": "inactive"}, {"measurement": "Potency", "setting": "[2]", "value": "inactive"}, {"measurement": "outcome", "setting": "[3]", "value": "inactive [at 11.6 µM]"}]}, {"smiles": "CC1=CCC[C@@H]2[C@@](C)(CCc3ccoc3)[C@H](C(=O)O)CC[C@@]12C", "values": [{"measurement": "Potency", "setting": "[1]", "value": "inactive"}, {"measurement": "Potency", "setting": "[2]", "value": "inactive"}, {"measurement": "Potency", "setting": "[3]", "value": "inactive"}]}, {"smiles": "C[C@@H]1O[C@@H](O[C@H]2[C@H](O[C@H]3[C@H](O[C@H]4CC[C@@]5(C)C(CC[C@]6(C)C5CC=C5[C@@H]7CC(C)(C)C[C@@H](O)[C@]7(C)CC[C@]56C)C4(C)C)O[C@H](C(=O)O)[C@@H](O)[C@@H]3O)O[C@H](C(=O)O)[C@H](O)[C@@H]2O)[C@H](O)[C@H](O)[C@H]1O", "note": "(stereo partly drawn)", "values": [{"measurement": "Potency", "setting": "[1]", "value": "inactive"}, {"measurement": "Potency", "setting": "[2]", "value": "inactive"}, {"measurement": "outcome", "setting": "[3]", "value": "inactive [at 11.6 µM]"}]}, {"smiles": "COc1c(C)c(OCC=C(C)C)cc2c1CNC2=O", "values": [{"measurement": "Potency", "setting": "[1]", "value": "inactive"}, {"measurement": "Potency", "setting": "[2]", "value": "inactive"}, {"measurement": "Potency", "setting": "[3]", "value": "inactive"}]}, {"smiles": "CC[C@@H](C)[C@H](NC(=O)C(C)(C)NC(=O)[C@H](CCC(N)=O)NC(=O)C(C)(CC)NC(=O)[C@H](Cc1c[nH]c2ccccc12)NC(C)=O)C(=O)N[C@H](C(=O)NC(C)(C)C(=O)N[C@@H](CC(C)C)C(=O)NC(C)(C)C(=O)N1CCC[C@H]1C(=O)N[C@@H](CCC(N)=O)C(=O)NC(C)(C)C(=O)N1CC(O)C[C@H]1C(=O)NC(C)(CC)C(=O)C1CC[C@@H](C(=O)N[C@@H](Cc2ccccc2)C(=O)NCC(=O)O)N1)C(C)O", "note": "(stereo partly drawn) (Ac-W[ξIva]Q[Aib][aIle][Thr(3ξ)][Aib]L[Aib]PQ[Aib][X8]-X9)", "values": [{"measurement": "Potency", "setting": "[1]", "value": "inactive"}, {"measurement": "Potency", "setting": "[2]", "value": "inactive"}, {"measurement": "activity change, negative = inhibition", "setting": "[3]", "value": "-13.1% [at 6.45 µM]"}]}, {"smiles": "Nc1ncnc2c1ncn2[C@H]1O[C@@H](C(=O)N2CCN(CC(=O)Nc3cccc4c3CNC4=O)CC2)[C@H](O)[C@@H]1O", "values": [{"measurement": "Potency", "setting": "[1]", "value": "inactive"}, {"measurement": "Potency", "setting": "[2]", "value": "inactive"}, {"measurement": "Potency", "setting": "[3]", "value": "inactive"}]}, {"smiles": "COC(=O)[C@H](c1ccccc1Cl)N1CCC2SC(=O)C=C2C1", "note": "(stereo partly drawn)", "values": [{"measurement": "Potency", "setting": "[1]", "value": "8.06 µM (active)"}, {"measurement": "Potency", "setting": "[2]", "value": "inactive"}, {"measurement": "Potency", "setting": "[3]", "value": "inactive"}]}, {"smiles": "CC(=O)/C=C/C1C(C)CC(O[C@@H]2O[C@H](CO)[C@@H](O)[C@H](O)[C@H]2O)CC1(C)C", "note": "(stereo partly drawn)", "values": [{"measurement": "Potency", "setting": "[1]", "value": "inactive"}, {"measurement": "Potency", "setting": "[2]", "value": "inactive"}, {"measurement": "Potency", "setting": "[3]", "value": "inactive"}]}, {"smiles": "NC(=O)c1ccc(F)c2c1C[C@@H](N(C1CCC1)C1CCC1)CO2", "values": [{"measurement": "Potency", "setting": "[1]", "value": "inactive"}, {"measurement": "Potency", "setting": "[2]", "value": "inactive"}, {"measurement": "Potency", "setting": "[3]", "value": "inactive"}]}, {"smiles": "NC(=O)C(O[C@@H]1O[C@H](CO[C@@H]2O[C@H](CO)[C@@H](O)[C@H](O)[C@H]2O)[C@@H](O)[C@H](O)[C@H]1O)c1ccccc1", "note": "(stereo partly drawn)", "values": [{"measurement": "Potency", "setting": "[1]", "value": "inactive"}, {"measurement": "Potency", "setting": "[2]", "value": "inactive"}, {"measurement": "Potency", "setting": "[3]", "value": "inactive"}]}, {"smiles": "O=C(/C=C/C=C/c1ccc2c(c1)OCO2)N1CCCCC1", "values": [{"measurement": "Potency", "setting": "[1]", "value": "inactive"}, {"measurement": "Potency", "setting": "[2]", "value": "inactive"}, {"measurement": "Potency", "setting": "[3]", "value": "10.7 µM (active)"}]}, {"smiles": "CC(=O)OC1C(O)/C(C)=C\\C2C(OC(=O)c3ccccc3)C(C)CC2(OC(C)=O)C(OC(C)=O)C(C)/C=C/C(C)(C)C1OC(C)=O", "note": "(stereo not drawn)", "values": [{"measurement": "Potency", "setting": "[1]", "value": "inactive"}, {"measurement": "Potency", "setting": "[2]", "value": "inactive"}, {"measurement": "Potency", "setting": "[3]", "value": "inactive"}]}, {"smiles": "Fc1cccc(CN(C2=NCCN2)c2c(Cl)cccc2Cl)c1", "values": [{"measurement": "Potency", "setting": "[1]", "value": "inactive"}, {"measurement": "Potency", "setting": "[2]", "value": "inactive"}, {"measurement": "Potency", "setting": "[3]", "value": "inactive"}]}, {"smiles": "O=C(OCC1=CC(Cl)C(O)C(OC(=O)c2ccccc2)C1O)c1ccccc1", "note": "(stereo not drawn)", "values": [{"measurement": "Potency", "setting": "[1]", "value": "inactive"}, {"measurement": "Potency", "setting": "[2]", "value": "inactive"}, {"measurement": "Potency", "setting": "[3]", "value": "inactive"}]}, {"smiles": "Cc1cn2cc(CC(=O)N3CCC4(CC3)CN(Cc3ccc(-n5nccn5)cc3Cl)C4)nc2s1", "values": [{"measurement": "Potency", "setting": "[1]", "value": "inactive"}, {"measurement": "Potency", "setting": "[2]", "value": "inactive"}, {"measurement": "Potency", "setting": "[3]", "value": "inactive"}]}, {"smiles": "O=C(OC[C@H]1O[C@@H](Oc2ccccc2COC(=O)C2(O)C=CCCC2O)[C@H](O)[C@@H](O)[C@@H]1O)c1ccccc1", "note": "(stereo partly drawn)", "values": [{"measurement": "Potency", "setting": "[1]", "value": "inactive"}, {"measurement": "Potency", "setting": "[2]", "value": "inactive"}, {"measurement": "Potency", "setting": "[3]", "value": "inactive"}]}]}
